In all, about 1,400 compounds went through this assay and about 350 (25%) were called active. Not shown: some 2% with an inconclusive outcome. The list is a sample of the results. Potency and affinity values are given separately. Unmarked numbers belong to inactive results. The rule behind the calls is not given here.

This test in a line: inhibitors of Clostridioides difficile proliferation – 4-point retest, confirmation (AID 1224921).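 Note: plate controls were DMSO wells for no effect and levofloxacin 16 µg/mL wells for full effect.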 The following applies: Clostridioides difficile clinical isolate growth, OD600, 24 h, stronger effect = lower value; at 30 µM unless noted.
As for `COc1cccc(-c2ccc3c(c2)O[C@H](CN(C)Cc2cccnc2)[C@@H](C)CN([C@@H](C)CO)S3(=O)=O)c1`, the max activity was 21.5%. With `CO[C@@H]1CN(C)C(=O)c2ccc(NC(=O)NC(C)C)cc2OC[C@@H](C)N(C(=O)NC(C)C)C[C@@H]1C`, the max activity is 16.7%.

With `C[C@H]1CN([C@@H](C)CO)S(=O)(=O)c2ccc(C#CC3CCCC3)cc2O[C@H]1CN(C)C(=O)Cc1ccccc1`, the max activity was 16.1%. For the compound `CCCNC(=O)C[C@@H]1CC[C@H]2[C@H](COc3ccc(NC(=O)c4cccc(Cl)c4)cc3C(=O)N2C)O1`, the max activity was -10.6% [at 8 µM]. With `C=CCOC(=O)[C@H]1[C@@H]2C(=O)O[C@@H](c3ccccc3)[C@@H](c3ccccc3)N2[C@@H](c2ccc(OCCOC(=O)[C@H]3C[C@H]4C(=O)N5CCC[C@H]5C(=O)N4[C@H]3c3cccc(OCCO)c3)cc2)[C@]12C(=O)Nc1ccccc12`, the max activity was -23.8% [at 8 µM].

`C[C@@H]1CN([C@@H](C)CO)S(=O)(=O)c2ccc(-c3cncnc3)cc2O[C@H]1CN(C)C(=O)CC1CC1`: the max activity is -11% [at 8 µM]. Consider `CN(C)CC(=O)N1[C@H](C#N)[C@@H](c2ccc(/C=C/c3ccccc3)cc2)[C@H]1CO`, for which the max activity is 19.5%. As for `CO[C@H]1CN(C)C(=O)c2ccc(NC(=O)c3ccccc3F)cc2OC[C@@H](C)N(CC2CC2)C[C@H]1C`, the max activity is 9.45%. To `CCCNC(=O)Nc1ccc2c(c1)OC[C@@H](C)N(Cc1ccccc1)C[C@@H](C)[C@H](OC)CN(C)C2=O` belongs 40.4%. With `C[C@H](CO)N1C[C@H](C)[C@@H](CN(C)C(=O)c2ccccc2)OCCCC[C@H](C)Oc2ccc(NC(=O)Nc3cccc4ccccc34)cc2C1=O`, the max activity was 39.2%. On to `CNC[C@@H]1OCCCC[C@@H](C)Oc2ccc(NC(=O)Nc3cccc4ccccc34)cc2C(=O)N([C@H](C)CO)C[C@H]1C`, for which the max activity was 27.3%. Consider `CNC[C@@H]1OCCCC[C@H](C)Oc2ccc(NC(=O)Nc3ccc(C(F)(F)F)cc3)cc2C(=O)N([C@@H](C)CO)C[C@@H]1C`, for which the max activity is 52.5% [at 8 µM]. As to `CNC[C@H]1OCCCC[C@@H](C)Oc2ccc(NC(=O)Nc3ccc(C(F)(F)F)cc3)cc2C(=O)N([C@@H](C)CO)C[C@H]1C`, the max activity is 33.8% [at 8 µM]. As for `C[C@@H]1CCCCO[C@@H](CN(C)S(=O)(=O)c2ccccc2)[C@@H](C)CN([C@H](C)CO)C(=O)c2cc(NC(=O)Nc3ccc(C(F)(F)F)cc3)ccc2O1`, the max activity was 12.1% [at 8 µM].

With `CNC[C@@H]1Oc2ncc(-c3ccc(OC)cc3)cc2C(=O)N([C@@H](C)CO)C[C@@H]1C`, the max activity was 20.8%.

For `COc1cccc(-c2ccc3c(c2)O[C@@H](CN(C)Cc2cccnc2)[C@H](C)CN([C@@H](C)CO)S3(=O)=O)c1`, the max activity was 12.1%. In the case of `Cc1ccccc1-c1ccc2c(c1)O[C@H](CN(C)Cc1ccncc1)[C@H](C)CN([C@H](C)CO)S2(=O)=O`, the max activity is 50.8%. Consider `CO[C@H]1CN(C)C(=O)c2cc(NS(=O)(=O)c3ccc(Cl)cc3)ccc2OC[C@H](C)N(C(=O)NC(C)C)C[C@@H]1C`, for which the max activity is -13.3% [at 8 µM]. Take `O=C(C[C@@H]1C[C@@H]2c3cc(NC(=O)Nc4ccc(C(F)(F)F)cc4)ccc3O[C@@H]2[C@H](CO)O1)NC1CCCCC1`: the max activity was -10.2% [at 0.5 µM]. Consider `N#C[C@@H]1[C@@H](c2ccc(/C=C/c3ccccc3)cc2)[C@@H](CO)N1C(=O)C1CC1`, for which the max activity is 27%.

For the compound `C[C@@H]1CN([C@@H](C)CO)C(=O)c2c(c3ccccc3n2C)-c2ccccc2CO[C@@H]1CN(C)C(=O)c1ccncc1`, the max activity is 29.1%. On to `COc1ccc(CN(C)C[C@@H]2OCCCC[C@H](C)Oc3ccc(NC(=O)Nc4ccc5c(c4)OCO5)cc3C(=O)N([C@H](C)CO)C[C@@H]2C)cc1`, for which the max activity is 14.8%.

On to `CCCC(=O)Nc1ccc2c(c1)OC[C@@H](C)N(C(=O)c1ccccc1F)C[C@@H](C)[C@@H](OC)CN(C)C2=O`, for which the max activity is 9.79%. With `Cc1ccccc1-c1ccc2c(c1)O[C@@H](CN(C)Cc1ccncc1)[C@H](C)CN([C@H](C)CO)S2(=O)=O`, the max activity is 48.1%. To `CCCN(C)C[C@H]1OCCCC[C@@H](C)Oc2ccc(NC(=O)Nc3ccc(C(F)(F)F)cc3)cc2C(=O)N([C@H](C)CO)C[C@H]1C` belongs -43.7%. To `CCCN(C)C[C@@H]1OCCCC[C@@H](C)Oc2ccc(NC(=O)Nc3ccc(C(F)(F)F)cc3)cc2C(=O)N([C@H](C)CO)C[C@@H]1C` belongs 16.3% [at 8 µM]. With `CCCN(C)C[C@H]1OCCCC[C@H](C)Oc2ccc(NC(=O)Nc3ccc4c(c3)OCO4)cc2C(=O)N([C@@H](C)CO)C[C@@H]1C`, the max activity is 8.67%. Consider `CCCN(C)C[C@H]1OCCCC[C@H](C)Oc2ccc(NC(=O)Nc3ccc(C(F)(F)F)cc3)cc2C(=O)N([C@@H](C)CO)C[C@H]1C`, for which the max activity was 28.8% [at 8 µM]. For `CC(C)NC(=O)N[C@@H]1CC[C@H](CC(=O)NCCCN(C)C)O[C@@H]1CO` the value was -13.1%; for `C[C@@H]1CN([C@H](C)CO)S(=O)(=O)c2ccc(C#CC3CCCC3)cc2O[C@@H]1CN(C)Cc1cccnc1`, 27.7%. Consider `CCCC#Cc1ccc2c(c1)O[C@@H](CN(C)Cc1ccncc1)[C@@H](C)CN([C@@H](C)CO)S2(=O)=O`, for which the max activity is -13.3% [at 8 µM]. On to `CO[C@@H]1CN(C)C(=O)c2cc(NC(=O)c3cnccn3)ccc2OC[C@@H](C)N(CCC(F)(F)F)C[C@H]1C`, for which the max activity was -9.07% [at 35 µM]. On to `CCCNC(=O)Nc1ccc2c(c1)OC[C@H](C)N(Cc1ccccc1)C[C@@H](C)[C@@H](OC)CN(C)C2=O`, for which the max activity is 27.8% [at 8 µM]. For `CNC[C@H]1Oc2ncc(-c3ccc(OC)cc3)cc2C(=O)N([C@H](C)CO)C[C@@H]1C`, the max activity was 27.6%. As for `CO[C@H]1CN(C)C(=O)c2cc(NC(=O)c3ccccc3)ccc2OC[C@H](C)N(C)C[C@H]1C`, the max activity is -10.6% [at 1.95 µM]. For `CO[C@H]1CN(C)C(=O)c2ccc(NS(=O)(=O)c3ccccc3C)cc2OC[C@@H](C)N(S(C)(=O)=O)C[C@@H]1C`, the max activity is 15%.

Regarding `C[C@@H]1CN([C@@H](C)CO)S(=O)(=O)c2ccc(C#CC3CCCC3)cc2O[C@@H]1CN(C)Cc1cccnc1`, the max activity is -18.2% [at 1.95 µM].

`C[C@@H]1CCCCO[C@H](CN(C)Cc2ccccc2)[C@@H](C)CN([C@H](C)CO)C(=O)c2cc(NC(=O)Nc3ccc(C(F)(F)F)cc3)ccc2O1`: the max activity was 19.2% [at 8 µM]. Take `C[C@@H]1CCCCO[C@@H](CN(C)Cc2ccccc2)[C@H](C)CN([C@@H](C)CO)C(=O)c2cc(NC(=O)Nc3ccc(C(F)(F)F)cc3)ccc2O1`: the max activity is 26.5% [at 1.95 µM]. Regarding `CO[C@@H]1CN(C)C(=O)c2cc(NC(=O)NC3CCCCC3)ccc2OC[C@@H](C)N(CCc2ccccc2)C[C@@H]1C`, the max activity was 17.7% [at 8 µM]. Turning to `C[C@H](CO)N1C[C@H](C)[C@H](CN(C)Cc2ccc(-c3ccccc3)cc2)Oc2ncc(C#C[C@@H](C)O)cc2C1=O`, the max activity is 17.2%. To `CO[C@@H]1CN(C)C(=O)c2ccc(NC(=O)c3ccc(Oc4ccccc4)cc3)cc2OC[C@@H](C)NC[C@H]1C` belongs -19.3% [at 2.1 µM]; to `CC(C)CC#Cc1ccc2c(c1)O[C@@H](CN(C)Cc1cccnc1)[C@@H](C)CN([C@H](C)CO)S2(=O)=O`, 41.2%.

Regarding `C[C@H](CO)N1C[C@H](C)[C@H](CN(C)Cc2ccccc2)OCCCC[C@H](C)Oc2ccc(NC(=O)Nc3ccc(F)cc3)cc2C1=O`, the max activity is 37.9%. On to `C[C@@H]1CCCCO[C@H](CN(C)Cc2ccccc2)[C@H](C)CN([C@@H](C)CO)C(=O)c2cc(NC(=O)Nc3ccc(C(F)(F)F)cc3)ccc2O1`, for which the max activity was 26.5% [at 1.95 µM]. As to `CC(C)C#Cc1ccc2c(c1)O[C@H](CN(C)Cc1ccncc1)[C@H](C)CN([C@H](C)CO)S2(=O)=O`, the max activity is 8.71%.

For `CCCNC(=O)Nc1ccc2c(c1)C(=O)N(C)C[C@H](OC)[C@@H](C)CN(Cc1ccccc1)[C@H](C)CO2`, the max activity is 17.2%. In the case of `COc1ccc(NC(=O)Nc2cccc3c2O[C@@H](CN(C)C(=O)NC2CCCCC2)[C@H](C)CN([C@H](C)CO)C3=O)cc1`, the max activity is 7.41%.

For `O=C(C[C@@H]1C[C@@H]2c3cc(NC(=O)CC4CC4)ccc3O[C@@H]2[C@H](CO)O1)NCCc1ccccc1`, the max activity was -14.8%. For the compound `CCC(=O)Nc1ccc2c(c1)C(=O)N(C)[C@@H]1CC[C@H](CC(=O)NCc3ccc(OC)cc3)O[C@@H]1CO2`, the max activity was -3.51% [at 1.95 µM]. In the case of `CC(C)NC(=O)N(C)C[C@H]1Oc2cc(C#Cc3ccc(F)cc3)ccc2S(=O)(=O)N([C@@H](C)CO)C[C@@H]1C`, the max activity is 24.4%. For `C[C@@H]1CN([C@H](C)CO)C(=O)c2cccc(NS(C)(=O)=O)c2O[C@H]1CN(C)Cc1ccccc1`, the max activity is 32.7%. With `CO[C@@H]1CN(C)C(=O)c2cc(NC(=O)c3ccccc3)ccc2OC[C@H](C)N(CC2CC2)C[C@@H]1C`, the max activity is 19.6%. For `COc1cccc(C(=O)Nc2ccc3c(c2)OC[C@@H](C)N(C(=O)C2CCCC2)C[C@H](C)[C@H](OC)CN(C)C3=O)c1` the value was 7.82%; for `CCCC(=O)Nc1ccc2c(c1)C(=O)N(C)C[C@@H](OC)[C@@H](C)CN(Cc1ccccc1)[C@@H](C)CO2`, 9.16%.

Source of the values: PubChem BioAssay AID1224921 (Broad Institute, 2016).
